# PubChem BioAssay (Tox21)
# Inconclusive results are not listed. Entries that show only a call come without a potency. The source made the active and inactive calls. Calls follow the shape of the dose curve; as a rule, active = well fitted inhibition curve with a large enough effect in the repeat runs; inconclusive = weak or mixed curves; inactive = flat fitted curve, though single readings scatter.
# Biological target: Luciferin 4-monooxygenase (Photinus pyralis) (UniProt P08659)
# Assay: qHTS assay to identify small molecule inhibitors of firefly luciferase (AID 1224835); also: nearly all actives have a fitted effect of over 25% in size
# Settings: purified P. pyralis luciferase, luminescence inhibition; series mostly up to 115 µM
# Text: U.S. Tox21 Program National Center for Advancing Translational Sciences [NCATS] NIH Chemical Genomics Center [NCGC] U.S. Environmental Protection Agency [EPA] National Institutes of Environmental Health Sciences [NIEHS] National Toxicology Program [NTP] U.S. Food and Drug Administration [FDA] Tox21 Assay Overview: Firefly (Photinus pyralis) luciferase is one of the most commonly used transcriptional reporters. Firefly luciferase reporter-gene assays are generally considered one of the most sensitive assay types (Wood, 1995; Wood, 1998). However, it was initially observed, in 1991, by Thompson et al., that compounds that resemble the substrates of firefly luciferase (FLuc) can act as competitive inhibitors of the enzyme, and that these compounds, upon interaction with luciferase in the cell, can actually stabilize the protein and increase its half-life. Previous profiling work by other groups to determine the prevalence of compounds that affect FLuc enzymatic activity (PubChem AID 411) identified that ~3% of the MLSMR library (then at ~72K) inhibited FLuc. […] Thus the Tox21 10K library is profiled for activity against FLuc using a biochemical assay of purified FLuc and KM concentrations of FLuc substrates (D-luciferin and ATP).
# These assay plates were then treated with 23nL of compound or DMSO using a Kalypsys pin tool, which allows for delivery of a 6-point interplate titration of each compound to the assay plate (quantitative HTS.) 1 uL of firefly luciferase mix (containing 50 mM Tris acetate, pH 7.6, 0.04 uM P. pyralis luciferase, 0.01% Tween, 0.05% BSA and dH2O) was then delivered by FRD to each well. Luciferase activity was then measured using a ViewLux CCD imager.
# Potency is read from the fitted curve at half-maximal effect.
# Luciferin 4-monooxygenase (Photinus pyralis), sequence (P08659 whole entry, looked up): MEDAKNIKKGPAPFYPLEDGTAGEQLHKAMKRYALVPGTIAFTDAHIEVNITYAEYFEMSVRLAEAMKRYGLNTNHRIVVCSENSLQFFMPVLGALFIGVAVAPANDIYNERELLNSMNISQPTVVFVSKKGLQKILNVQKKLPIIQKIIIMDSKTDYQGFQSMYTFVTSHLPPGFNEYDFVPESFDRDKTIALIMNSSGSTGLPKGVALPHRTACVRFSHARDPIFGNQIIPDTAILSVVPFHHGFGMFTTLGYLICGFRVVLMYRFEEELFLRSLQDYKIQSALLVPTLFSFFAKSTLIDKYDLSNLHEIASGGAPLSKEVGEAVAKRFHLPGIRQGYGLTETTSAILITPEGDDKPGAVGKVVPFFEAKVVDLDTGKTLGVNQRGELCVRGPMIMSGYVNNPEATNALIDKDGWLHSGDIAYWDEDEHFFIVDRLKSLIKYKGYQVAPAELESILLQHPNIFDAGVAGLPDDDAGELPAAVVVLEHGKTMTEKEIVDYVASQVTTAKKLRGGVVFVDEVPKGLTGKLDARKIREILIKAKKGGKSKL
SMILES,Potency,"activity change, negative = inhibition"
C[N+]1(C)[C@@H]2CC(OC(=O)[C@H](CO)c3ccccc3)C[C@H]1[C@@H]1O[C@@H]12 (stereo not given in full),inactive,
CCOC(=O)c1cnc2c(cnn2CC)c1NN=C(C)C,inactive,
O=S(=O)(O)c1cc(O)c(O)c(S(=O)(=O)O)c1,inactive,
COc1ccc2cc1Oc1cc3c(cc1OC)CC[N+](C)(C)[C@H]3Cc1ccc(cc1)Oc1c(OC)c(OC)cc3c1[C@@H](C2)[N+](C)(C)CC3,inactive,
COc1ccnc(CS(=O)c2nc3cc(OC(F)F)ccc3[nH]2)c1OC (stereo not given),inactive,
O=CN(CCO)CCO,inactive,
CCCOC(=O)CC,inactive,
CCOC(=O)C(=O)CCCCCCl,inactive,
CN1CCC(=C2c3ccccc3CCc3cccnc32)CC1,inactive,
Clc1cc(Cl)cc(Cl)c1,inactive,
NC(N)=NCCN1CCCCCCC1,,-0.118% [at 0.435 µM] (inactive)
C=CCCC(=O)O,inactive,
CCCCOC(=O)CCC(C)=O,inactive,
CCO[Si](OCC)(OCC)c1ccccc1,inactive,
CN(C)CCCN(C)CCCN(C)C,inactive,
Nc1ccn([C@@H]2O[C@H](CO)[C@@H](O)C2(F)F)c(=O)n1,inactive,
Nc1ccn([C@@H]2O[C@H](CO)[C@@H](O)C2O)c(=O)n1 (stereo not given in full),inactive,
Cc1ncc(COP(=O)(O)O)c(C=O)c1O,inactive,
CC12CCC(C(=O)C1=O)C2(C)C (stereo not given),inactive,
CC(C)CC(C)(N)C#N (stereo not given),inactive,

SMILES,Potency,"activity change, negative = inhibition"
CCNS(=O)(=O)c1ccc(C)cc1,inactive,
CC[N+](CC)(CC(=O)Nc1c(C)cccc1C)Cc1ccccc1 (tested in a mixture with another compound),inactive,
CC/C=C\CCOC(C)OCC (stereo not given),inactive,
CC(=O)Oc1cccc(C)c1,inactive,
CCCCCC(=O)OCCc1ccccc1,15.9 µM (active),
CCC(C(=O)NC(=O)NC(C)=O)c1ccccc1 (stereo not given),inactive,
CCC(C)(CCCC(C)C)OC(C)=O (stereo not given),inactive,
CCCc1nn(C)c2c(=O)[nH]c(-c3cc(S(=O)(=O)N4CCN(C)CC4)ccc3OCC)nc12,inactive,
CO[Si](C)(OC)c1ccccc1,inactive,
C1CCC2(CCCCO2)OC1,inactive,
CC(C)NNC(=O)c1ccncc1,inactive,
CCOC(=O)C1=NOC(c2ccccc2)(c2ccccc2)C1,71 µM (active),
O=C(O)c1cc(C(=O)O)cc(C(=O)O)c1,inactive,
CCCCCCCCCCCCSC,inactive,
O=C1CCCCCCCCCCCCCCO1,inactive,
c1coc(CNc2ncnc3nc[nH]c23)c1,inactive,
[O-][n+]1cccc(CO)c1,inactive,
O=S(=O)(O)c1cccc(S(=O)(=O)O)c1,inactive,
CCOc1c(N2CCOCC2)cnn(C)c1=O,inactive,
CC(C)[C@H]1CC[C@@H](C)CC1=O,inactive,
